Source: PubChem (several laboratories)
LEDGF integ inh: blockers of LEDGF/p75-dependent integrase strand transfer – biochemical, TR-FRET, high throughput, primary screen. inhibition, % at 3.7 µM. hit rate 0.64% among 370,000. TR-FRET IN-LEDGF/p75 DNA integration, Eu/Cy5. AID 743269, 2014;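 active means inhibition above the screen-wide mean plus 3 SD, cut at about 13% in these data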;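 further: signal is the Cy5 over europium emission ratio at 671 and 618 nm; 0% = plate median of compound wells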
UHRF1 binding: UHRF1 methylated DNA binding inhibitors, primary screen, counter-screen for MBD2 inhibitor project, biochemical, TR-FRET, human UHRF1, single concentration. E3 ubiquitin-protein ligase UHRF1 (Homo sapiens), Q96T88. UHRF1 binding to methylated oligo. inhibition, % at 4.4 µM. hit rate 0.75% among 370,000. AID 687016, 2013; in the data active means inhibition above about 21%;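 further: UHRF1 SRA domain binding a hemimethylated CpG hairpin DNA probe; 0% = median of test compound wells and 100% = reference inhibitor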
MBD2 inh: inhibitors of MBD2 binding to methylated DNA, primary screen, biochemical, TR-FRET, DNA-binding domain, human | Methyl-CpG-binding domain protein 2 (Homo sapiens), Q9UBB5 | MBD2 binding to methylated oligonucleotide | inhibition, % at 4.4 µM | hit rate 0.31% among 370,000; in the data active means inhibition above about 13%
Target sequence (Q9UBB5 whole entry, looked up, the tested form may be a part): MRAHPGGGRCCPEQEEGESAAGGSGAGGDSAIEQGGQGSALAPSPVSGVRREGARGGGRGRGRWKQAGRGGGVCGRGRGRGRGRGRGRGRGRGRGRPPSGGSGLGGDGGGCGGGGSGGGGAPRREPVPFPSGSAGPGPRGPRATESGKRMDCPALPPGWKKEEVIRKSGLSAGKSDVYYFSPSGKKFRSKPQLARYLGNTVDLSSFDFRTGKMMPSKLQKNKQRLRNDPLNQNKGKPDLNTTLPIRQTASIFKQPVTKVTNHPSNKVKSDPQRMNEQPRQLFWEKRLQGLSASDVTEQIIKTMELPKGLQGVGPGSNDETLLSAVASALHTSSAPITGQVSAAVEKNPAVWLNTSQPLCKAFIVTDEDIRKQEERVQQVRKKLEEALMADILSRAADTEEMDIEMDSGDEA
CASP6 VEID inh: human caspase-6 inhibitors, primary screen, biochemical, VEID-R110 fluorescence, single point, set 2. P55212. purified caspase-6, Z-VEID-R110 cleavage fluorescence. inhibition, % at 12.5 µM. hit rate 0.53% among 350,000. AID 686996, 2013;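 active means mean inhibition across replicates at least about 35%, with every replicate also reaching that limit, limit read from the data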;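 further: 0% = median of neutral control wells and 100% = no fluorescence left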
* hit, by the source's call. Hits are enriched below; roughly 1.4% of the tested compounds scored in any of these assays.

How did CCCC(C(=O)NCC1CCCO1)N(C(=O)CNS(=O)(=O)c1ccccc1)c1ccc(F)cc1 (configuration not stated) do in these assays?
LEDGF integ inh: -3; UHRF1 binding: -2; MBD2 inh: 0; CASP6 VEID inh: 0

Results for CCOC(=O)CCCCC(=O)c1[nH]c(=O)[nH]c1C[n+]1ccc(C)cc1 ?
LEDGF integ inh: 8; UHRF1 binding: -3; MBD2 inh: -4; CASP6 VEID inh: 2

What do the screens show for `COc1ccc(-c2cnc3c(c2)C(=O)N([C@@H](C)CO)C[C@@H](C)[C@@H](CN(C)C(=O)C2CCC2)O3)cc1`?
CASP6 VEID inh: 2

What do the screens show for `O=C(NC1(O)C(=O)c2ccccc2C1=O)c1c(Cl)cccc1Cl`?
LEDGF integ inh: -3; UHRF1 binding: 3; MBD2 inh: -4; CASP6 VEID inh: 39*

Results for CCc1ccccc1NC(=S)N1CCN(c2ccccc2F)CC1 ?
LEDGF integ inh: 3; UHRF1 binding: -2; MBD2 inh: -4; CASP6 VEID inh: 0

How did Cc1ccc(S(=O)(=O)N(C)C[C@@H]2Oc3ccc(NC(=O)Cn4cnnn4)cc3CC(=O)N([C@@H](C)CO)C[C@H]2C)cc1 do in these assays?
CASP6 VEID inh: 1

Results for CSc1ccc(S(=O)(=O)NCC(=O)OC(C)C(=O)NCc2ccccc2)cc1[N+](=O)[O-] (configuration not stated) ?
LEDGF integ inh: 0; UHRF1 binding: 27*; MBD2 inh: 2; CASP6 VEID inh: 1

How did CC1=C(C#N)C(c2ccc3ncccc3c2)C(C#N)=C(C)N1 do in these assays?
LEDGF integ inh: 0; UHRF1 binding: 28*; MBD2 inh: 8; CASP6 VEID inh: 3

Results for CNC[C@H]1Oc2ncc(-c3ccc(C)cc3)cc2C(=O)N([C@H](C)CO)C[C@H]1C ?
CASP6 VEID inh: -1

Results for C[C@@H]1CN([C@@H](C)CO)C(=O)c2cc(NS(=O)(=O)c3cn(C)cn3)ccc2O[C@H]1CN(C)C(=O)Nc1ccccc1 ?
CASP6 VEID inh: 4

Results for CCCCN1C(=O)C(NC(C)=O)c2cc(Br)ccc21 (configuration not stated) ?
LEDGF integ inh: 0; UHRF1 binding: 2; MBD2 inh: 6

What do the screens show for `O=C(NCCc1ccccc1)[C@H]1[C@H](CO)[C@H]2Cn3c(cccc3=O)[C@@H]1N2C(=O)C1CCC1`?
CASP6 VEID inh: -2

How did CN(C)C(=O)[C@@H]1[C@@H](CO)[C@@H]2Cn3c(ccc(-c4ccccc4F)c3=O)[C@H]1N2C(=O)c1ccccc1 do in these assays?
CASP6 VEID inh: 0

How did COc1ccc(OCCCC(=O)OC(C)C(=O)Nc2ccc(S(N)(=O)=O)cc2)cc1 (configuration not stated) do in these assays?
LEDGF integ inh: 35*; UHRF1 binding: 3; MBD2 inh: 3; CASP6 VEID inh: -1

What do the screens show for `S=C(NCc1ccccc1)NCc1ccco1`?
LEDGF integ inh: -2; UHRF1 binding: 1; MBD2 inh: -5; CASP6 VEID inh: 0

Results for CCCCN1CC(=O)N2Cc3[nH]c4ccccc4c3C[C@H]2C1=O ?
LEDGF integ inh: -2; UHRF1 binding: 2; MBD2 inh: 9; CASP6 VEID inh: 5

How did S=C(c1ccc(-c2ccc(Br)cc2)o1)N1CCCCC1 do in these assays?
LEDGF integ inh: 2; UHRF1 binding: -2; MBD2 inh: -4; CASP6 VEID inh: 54*

How did O=[N+]([O-])c1cccc2c1ccc1ncccc12 do in these assays?
LEDGF integ inh: -2; UHRF1 binding: 49*; MBD2 inh: -2; CASP6 VEID inh: 1

Results for Fc1ccccc1CSc1nc2ncc(Br)cc2[nH]1 ?
LEDGF integ inh: -7; UHRF1 binding: 0; MBD2 inh: -4

How did N=C1C(=O)OCC1c1ccccc1NC(=O)c1ccc(F)cc1 (configuration not stated) do in these assays?
LEDGF integ inh: -2; UHRF1 binding: 51*; MBD2 inh: -1

What do the screens show for `Cc1cccc(C)c1-n1nnnc1C1(C)CCC(=O)N1CCCn1ccnc1` (configuration not stated)?
LEDGF integ inh: 4; UHRF1 binding: -2; MBD2 inh: 0; CASP6 VEID inh: 2

Results for CC(=O)Nc1ccc2c(O)cc(S(=O)(=O)O)cc2c1 ?
LEDGF integ inh: 2; UHRF1 binding: 2; MBD2 inh: 1; CASP6 VEID inh: 35

Results for N#Cc1cccc(NC(=O)COC(=O)c2ccccc2Sc2ccccc2C#N)c1 ?
LEDGF integ inh: 2; UHRF1 binding: 34*; MBD2 inh: -4; CASP6 VEID inh: 1

Results for COc1cccc(NC(=O)C2CCCN2C(=O)Nc2cccc(F)c2)c1 (configuration not stated) ?
LEDGF integ inh: -1; UHRF1 binding: 63*; MBD2 inh: 3

What do the screens show for `CCc1ccc2nc(/N=C(\N)NC(=O)c3ccccc3)nc(C)c2c1`?
LEDGF integ inh: 4; UHRF1 binding: 1; MBD2 inh: 0; CASP6 VEID inh: -2

How did COc1ccccc1-n1c(CNC(=O)c2ccc(S(=O)(=O)N3CCCCC3)cc2)n[nH]c1=S do in these assays?
LEDGF integ inh: -1; UHRF1 binding: -2; MBD2 inh: 1; CASP6 VEID inh: 40*

What do the screens show for `Cc1cc(Oc2ccc(C#N)cc2)nc(N2CCOCC2)n1`?
LEDGF integ inh: 1; UHRF1 binding: 21*; MBD2 inh: 11

Results for O=C(N[C@H]1CC[C@@H](CCNC(=O)C2CCCCC2)O[C@H]1CO)c1ccncc1 ?
CASP6 VEID inh: -2

What do the screens show for `CCOC(=O)C1(Cc2ccccc2C)CCCN(C(=O)CCc2cccnc2)C1` (configuration not stated)?
LEDGF integ inh: 3; UHRF1 binding: 3; MBD2 inh: 5; CASP6 VEID inh: 60*

What do the screens show for `Cn1nc(-c2ccccc2)c(CN2CCN(c3ncccn3)CC2)c1Cl`?
LEDGF integ inh: 7; UHRF1 binding: 34*; MBD2 inh: 7; CASP6 VEID inh: 0

Results for CC(=O)OCC1=C(C(=O)O)N2C(=O)[C@@H](NC(=O)CSc3ccncc3)[C@H]2SC1 ?
LEDGF integ inh: 9; UHRF1 binding: 14; MBD2 inh: 3; CASP6 VEID inh: 38*

How did COc1ccc(/C=N/NC(=O)c2ccccc2O)cc1CN1CCOCC1 do in these assays?
LEDGF integ inh: -6; UHRF1 binding: 1; MBD2 inh: 1; CASP6 VEID inh: 42*
